The results in this text go back to PubChem BioAssay (NCI).

Each structure is given as a SMILES string. About 83,000 compounds went through this panel and 20% of them were active in at least one assay; those are over-represented in the sample as a whole.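 A percent growth of 40 corresponds to 60% growth inhibition; 0 means no net growth; -100 means all cells died. Active threshold: below 10.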 Unmarked numbers belong to inactive results. Activity calls are given as the source filed them.

The assay deals with SNB-19 CNS. Nature of the assay: NCI-60 one-dose screen, 48 h (100 = growth as untreated, 0 = no growth, -100 = all killed). The settings on record: 10 µM unless noted.
On to `CCOC(=O)C1=C(C(=O)OCC)N(c2cc(OC)c(OC)c(OC)c2)C(N)=C(C#N)C1c1cc(=O)[nH]c2ccccc12` (stereo not drawn), for which the growth was 98.4%.

As for `CC(=O)Nc1ccc(/C=N/N2CCCCCC2)cc1`, the growth is 91.8%.

With `CCOC(=O)c1cnc(SCC)nc1SC#N`, the growth was 110%.

For `COc1cc(OC)c(C(=O)/C=C/c2cccc(OC(C)=O)c2)cc1CC=C(C)C`, the growth is 101%.

Turning to `COc1cc2ccc(C(C)=O)cc2cc1OC`, the growth is 104%.

Consider `CN1CCCN(CCNc2nccc(-c3c(-c4cccc(O)c4)nc4sccn34)n2)S1(=O)=O`, for which the growth was 99.4%.

As for `CCN(CC)c1ccc(/C=C2/NC(=O)NC2=O)cc1`, the growth is 61.1%.

In the case of `CCOC(=O)c1ccc2c(c1)[n+](=O)c(C(=O)c1ccc3ccccc3c1)c(C(F)(F)F)n2[O-]`, the growth was -85.5% (active).
